Test [1] addresses 3',5'-cyclic-AMP phosphodiesterase 4B (Homo sapiens) (UniProt Q07343). Put plainly: qHTS Assay for Inhibitors of PDE-IV (AID 607; active means well fitted activation curve with a large enough effect in the main read-out, with a control signal flat, not every such curve was filed as active; further: potency means the concentration at half of the fitted maximal effect). Put shortly: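 Cell-based read-out of cAMP via a modified cyclic nucleotide-gated channel and membrane potential dye (535/590 nm) in HEK293 cells expressing PDE4 endogenously. Compounds tested up to 22.9 uM final; 100 uM RO 20-1724 reference.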
Test [2] addresses Guanine nucleotide-binding protein G(i) subunit alpha-1 (Homo sapiens) (UniProt P63096). Nature of the test: qHTS Assay for Inhibitors of RGS12 GoLoco Motif Activity (Green Fluorophore) (AID 879). Further: potency means the concentration at half of the fitted maximal effect. In outline: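 Fluorescence polarization assay: 50 nM Gαi1 with 10 nM FITC-labeled RGS12 GoLoco peptide in 10 mM Tris pH 7.5, 150 mM NaCl, 0.1 mM GDP, 0.05% NP40, 10 min at room temperature with compound.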

The target in test [3] is Cytochrome P450 2C9 (Homo sapiens) (UniProt P11712). Put plainly: qHTS Assay for Inhibitors and Substrates of Cytochrome P450 2C9 (AID 883). Further: nearly all actives have a fitted effect of over 60% in size. Further: potency means the concentration at half of the fitted maximal effect. In outline:
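Human CYP2C9 (10nM) with Luciferin-H at 100uM (its KM) in 25mM KPO4; compound preincubated 10 min at 37C, then NADPH regeneration for 60 min at 37C. Luciferin read by luminescence after detection reagent; normalized to 57uM sulphaphenazole as full inhibition.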

Test [4] addresses Cytochrome P450 3A4 (Homo sapiens) (UniProt P08684). Nature of the test: qHTS Assay for Activators of Cytochrome P450 3A4 (AID 885). Further: nearly all actives have a fitted effect of over 65% in size. Put shortly: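 Signal was normalized against complete inhibition by 57 uM ketoconazole. The reaction used 20nM CYP3A4 with 25uM Luciferin-PPXE, 10-min compound preincubation and a 60-min NADPH-supported step at RT.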
In general terms: qHTS replaces the single test concentration by a dilution series.

The target is the same in test [5]. Put plainly: qHTS Assay for Inhibitors and Substrates of Cytochrome P450 3A4 (AID 884). Further: nearly all actives have a fitted effect of over 50% in size. Further: potency means the concentration at half of the fitted maximal effect. Put shortly:
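20 nM human CYP3A4 with 25 uM Luciferin-PPXE (at KM) in 200 mM KPO4, preincubated 10 min with compound; NADPH regeneration started a 60 min RT reaction. Luciferin detected by luminescence, normalized to 57 uM ketoconazole as full inhibition.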

For test [6], the target named is Cytochrome P450 2D6 (Homo sapiens) (UniProt P10635). Nature of the test: qHTS Assay for Inhibitors and Substrates of Cytochrome P450 2D6 (AID 891). Further: nearly all actives have a fitted effect of over 60% in size. Further: potency means the concentration at half of the fitted maximal effect. Put shortly: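 Human CYP2D6 (5 nM) with 30 uM Luciferin-ME EGE (at Km) in 100 mM KPO4, compound preincubated 10 min, then NADPH regeneration system for 60 min at room temperature. Luciferin read by luminescence; normalized to 1.43 uM quinidine.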

A short description of test [7]: Cellular Toxicity (caspase-3) HepG2 (AID 654).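 Further: cells exposed to compound for 16 hours before reading.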 Put shortly: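 qHTS, HepG2, 1500 cells/well, complete medium; cpd 16 h 37 °C; Caspase-Glo 3/7, 20 min RT; lum. Norm: DMSO vs 100 uM tamoxifen; AC50 Hill fit.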
Test [8] in a line: Cellular Toxicity (caspase-3) Jurkat (AID 655).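 Further: cells exposed to compound for 16 h at 37 °C before reading.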 In outline:
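Jurkat cells (5000/well) in complete medium were treated with compounds for 16 hr at 37 °C, then Caspase-Glo 3/7 luminescence was read after 20 min at room temperature. Data normalized to DMSO (basal) and 100 uM tamoxifen (100%); AC50 from Hill fit.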

Test [9] in a line: Cellular Toxicity (caspase-3) HUV-EC-C (AID 656). Put shortly: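 HUV-EC-C endothelial cells, 1000/well, were pre-incubated 5 hr at 37°C, then exposed to compounds for 16 hr at 37°C. Caspase-Glo 3/7 luminescence was read after 20 min at room temperature. AC50 came from Hill fits, normalized to DMSO and 100 uM tamoxifen.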
A short description of test [10]: Cellular Toxicity (caspase-3) SHSY5Y (AID 657). In outline:
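SH-SY5Y human neuroblastoma cells (1500/well) were treated with compounds for 16 h at 37 °C, then Caspase-Glo 3/7 luminescence was read after 1 h at room temperature. Data normalized to DMSO and 10 uM staurosporine; AC50 from Hill fits.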

Test [11] in a line: Cellular Toxicity (caspase-3) BJ (AID 658). Particulars: Potency: caspase-3 activation. In outline:
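BJ human foreskin fibroblasts, 1000 cells/well, treated 16 hours at 37 °C in complete medium; caspase 3/7 activity by Caspase-Glo luminescence after 1 hr at room temperature. Normalized to DMSO and 10 uM staurosporine; AC50 from Hill fits.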

A short description of test [12]: Cellular Toxicity (caspase-3) MRC-5 (AID 659). Particulars: Potency: caspase-3 activation. Put shortly:
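MRC-5 human normal lung fibroblasts, 1500 cells/well, treated 16 h at 37 °C in complete medium. Caspase 3/7 measured by Caspase-Glo luminescence after 1 h at room temperature. Normalized to DMSO and 10 uM staurosporine; AC50 from Hill fit.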

Test [13] can be described thus: Cellular Toxicity (caspase-3) Mesangial (AID 660).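 Further: combined caspase 3 and 7 activity read by Caspase-Glo luminescence; cells exposed to compound for 16 h before the caspase read.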 In outline: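 Concentration-response qHTS: compound-induced rise in caspase 3/7 luminescence in human mesangial cells after 16 h, normalized to DMSO and 100 uM tamoxifen controls.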
A short description of test [14]: Cellular Toxicity (caspase-3) SK-N-SH (AID 661). Particulars: SK-N-SH caspase-3 activation, qHTS; caspase-3 activation: at 91.7 µM (top of the series), DMSO as zero, staurosporine as full. In outline:
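Caspase 3/7 activation is measured as a luminescence increase from aminoluciferin released by substrate cleavage in SK-N-SH cells after 16 hr compound treatment; values are AC50 from concentration-response curves.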

Test [15] in a line: Cellular Toxicity (caspase-3) Hek293 (AID 664).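 Further: cells exposed to compound for 16 h at 37 °C before readout.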 In outline:
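Activation of caspase-3/7 is measured as increased luminescence from cleaved peptide-aminoluciferin substrate in HEK293 cells treated 16 hours at 37 °C. AC50 values come from Hill-equation fits of concentration-response data.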

A short description of test [16]: Cellular Toxicity (caspase-3) N2a (AID 665).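 Further: compound exposure lasted 16 h at 37 °C before readout.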 In outline: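 Plated mouse neuroblastoma N2a cells received titrated compounds for 16 h in complete medium. Caspase activity was then detected with a peptide-aminoluciferin luminescent reagent.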
Test [17] is described as follows: Cellular Toxicity (caspase-3) NIH 3T3 (AID 666).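 Further: caspase signal read after 16 h compound exposure.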 Put shortly: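 Concentration-response qHTS in NIH 3T3 mouse fibroblasts scores caspase-3/7 activation as rising luminescence after 16 hr compound exposure. Signals are scaled between DMSO-only and 100 uM tamoxifen.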
Test [18] can be described thus: Cellular Toxicity (caspase-3) Renal Proximal Tubule (AID 667).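 Further: cells exposed to compound for 16 hours at 37 °C before detection.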 Particulars: renal proximal tubule cells; at 91.7 µM (top of the series) unless noted. Put shortly: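 Primary rat proximal tubule cells, 1000/well, 5 h plating at 37 °C, then compound 16 h at 37 °C. Caspase-Glo 3/7 reagent, 1 h RT, luminescence. Normalized to DMSO (basal) and 10 uM staurosporine (100%); Hill-fit AC50.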

“And” between values parts separate entries of the source, which are not always exact repeats. Equal values may be shown once. Values without a mark were called inactive. Inconclusive results are not listed. Where a call stands in place of a potency, no number is given. The source made the active and inactive calls. Unless noted, the call rests on the fitted dose curve; in most records, active means well fitted curve in the direction sought with a large enough effect; inconclusive means small, poorly fitted or top-dose-only effect, or another doubt; inactive means no such curve, though single readings can be large; an effect the other way counts as inactive or inconclusive.

Chain of Guanine nucleotide-binding protein G(i) subunit alpha-1 (Homo sapiens) (P63096 whole entry, looked up): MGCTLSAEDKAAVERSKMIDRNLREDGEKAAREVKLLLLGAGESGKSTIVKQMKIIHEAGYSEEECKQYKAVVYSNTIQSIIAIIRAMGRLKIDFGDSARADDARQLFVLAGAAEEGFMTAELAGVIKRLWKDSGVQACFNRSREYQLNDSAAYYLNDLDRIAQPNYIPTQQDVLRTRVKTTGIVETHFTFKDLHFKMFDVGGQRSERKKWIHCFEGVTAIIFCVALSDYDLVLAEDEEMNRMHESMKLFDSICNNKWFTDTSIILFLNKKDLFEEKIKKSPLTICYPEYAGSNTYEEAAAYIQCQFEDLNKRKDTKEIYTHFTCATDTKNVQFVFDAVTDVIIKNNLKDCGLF
Chain of Cytochrome P450 2D6 (Homo sapiens) (P10635 whole entry, looked up): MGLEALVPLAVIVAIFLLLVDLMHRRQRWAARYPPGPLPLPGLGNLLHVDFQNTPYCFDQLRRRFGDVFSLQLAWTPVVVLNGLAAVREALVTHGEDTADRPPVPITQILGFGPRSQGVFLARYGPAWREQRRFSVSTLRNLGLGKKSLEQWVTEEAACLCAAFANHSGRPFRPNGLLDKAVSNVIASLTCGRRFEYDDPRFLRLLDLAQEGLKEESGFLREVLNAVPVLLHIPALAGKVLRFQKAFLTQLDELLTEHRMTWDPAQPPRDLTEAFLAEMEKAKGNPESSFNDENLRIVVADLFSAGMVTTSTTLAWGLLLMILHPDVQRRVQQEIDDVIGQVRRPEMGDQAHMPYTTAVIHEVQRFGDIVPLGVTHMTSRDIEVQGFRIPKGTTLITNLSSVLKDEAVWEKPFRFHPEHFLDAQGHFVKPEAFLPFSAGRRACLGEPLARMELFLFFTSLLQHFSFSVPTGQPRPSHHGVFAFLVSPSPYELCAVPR
Chain of 3',5'-cyclic-AMP phosphodiesterase 4B (Homo sapiens) (Q07343 whole entry, looked up): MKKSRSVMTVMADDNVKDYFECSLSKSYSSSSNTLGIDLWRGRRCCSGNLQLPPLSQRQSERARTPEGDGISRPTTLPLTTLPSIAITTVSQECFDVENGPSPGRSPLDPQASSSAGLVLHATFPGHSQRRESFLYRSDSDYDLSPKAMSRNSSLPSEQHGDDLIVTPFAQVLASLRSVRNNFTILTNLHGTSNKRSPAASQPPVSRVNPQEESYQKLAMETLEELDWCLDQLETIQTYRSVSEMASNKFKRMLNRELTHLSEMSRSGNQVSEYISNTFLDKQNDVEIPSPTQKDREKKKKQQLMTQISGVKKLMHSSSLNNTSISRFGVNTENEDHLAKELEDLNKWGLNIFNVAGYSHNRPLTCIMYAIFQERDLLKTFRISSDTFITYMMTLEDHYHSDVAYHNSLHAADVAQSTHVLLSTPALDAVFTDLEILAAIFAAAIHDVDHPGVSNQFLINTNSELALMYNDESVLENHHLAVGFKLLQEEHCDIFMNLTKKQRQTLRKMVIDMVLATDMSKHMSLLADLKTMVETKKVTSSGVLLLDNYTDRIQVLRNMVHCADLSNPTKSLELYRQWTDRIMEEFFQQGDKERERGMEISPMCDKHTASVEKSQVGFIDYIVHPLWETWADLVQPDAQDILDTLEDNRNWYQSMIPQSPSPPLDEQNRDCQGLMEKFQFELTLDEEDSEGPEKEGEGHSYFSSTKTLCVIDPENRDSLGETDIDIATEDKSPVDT
Chain of Cytochrome P450 2C9 (Homo sapiens) (P11712 whole entry, looked up): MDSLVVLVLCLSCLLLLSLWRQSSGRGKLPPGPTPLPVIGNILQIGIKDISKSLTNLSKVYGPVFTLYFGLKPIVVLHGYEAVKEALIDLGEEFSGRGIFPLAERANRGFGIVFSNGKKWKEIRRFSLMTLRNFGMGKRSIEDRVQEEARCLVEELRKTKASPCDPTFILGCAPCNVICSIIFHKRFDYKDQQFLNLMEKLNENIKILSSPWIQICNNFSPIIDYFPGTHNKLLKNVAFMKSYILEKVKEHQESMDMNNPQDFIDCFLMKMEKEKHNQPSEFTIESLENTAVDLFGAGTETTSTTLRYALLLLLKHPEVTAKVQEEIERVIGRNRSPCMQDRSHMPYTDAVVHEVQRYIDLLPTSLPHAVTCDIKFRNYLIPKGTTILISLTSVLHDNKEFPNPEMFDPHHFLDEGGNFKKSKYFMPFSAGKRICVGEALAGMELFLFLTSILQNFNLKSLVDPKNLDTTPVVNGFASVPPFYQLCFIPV
Chain of Cytochrome P450 3A4 (Homo sapiens) (P08684 whole entry, looked up): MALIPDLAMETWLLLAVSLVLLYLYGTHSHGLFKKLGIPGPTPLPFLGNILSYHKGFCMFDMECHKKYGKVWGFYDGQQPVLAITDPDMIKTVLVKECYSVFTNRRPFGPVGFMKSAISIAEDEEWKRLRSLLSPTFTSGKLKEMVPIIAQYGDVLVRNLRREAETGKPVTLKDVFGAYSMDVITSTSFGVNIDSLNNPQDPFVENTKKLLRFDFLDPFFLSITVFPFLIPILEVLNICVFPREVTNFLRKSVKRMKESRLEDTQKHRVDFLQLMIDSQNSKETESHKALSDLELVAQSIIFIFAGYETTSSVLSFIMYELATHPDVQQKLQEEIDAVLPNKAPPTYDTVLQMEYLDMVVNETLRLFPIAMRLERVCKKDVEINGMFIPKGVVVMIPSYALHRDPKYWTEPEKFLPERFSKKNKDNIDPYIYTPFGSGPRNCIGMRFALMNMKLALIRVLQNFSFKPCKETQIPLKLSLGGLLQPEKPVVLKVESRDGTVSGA

On to `CCCN(CCC)CCc1c[nH]c2ccc(C(N)=O)cc12`, for which the Potency result in test [1], in [2] and in test [3] was “inactive” in each case.
Regarding `NCCc1c[nH]c2ccc(C(N)=O)cc12`, the Potency result in test [1] and in test [2] was “inactive” in each case.
With `CN1CCc2cccc(Cl)c2CC1`, in [2], the Potency result was “inactive”.
`CC(=O)NBr`: the Potency entry in [2] was “inactive”.
With `COc1ccc2[nH]c3c(c2c1)CCNC3`, the Potency result in [2] is “inactive”.
Turning to `CCCN(CCC)CCc1ccc(O)c(O)c1`, in [2], the Potency entry is “inactive”.
As to `NC(=O)c1cc(N2CC2)c([N+](=O)[O-])cc1[N+](=O)[O-]`, the Potency entry in [1] and in test [2] was “inactive” throughout. Further, the result in test [4] was inactive.
Consider `OCc1cnc[nH]1`, for which, in test [2], the Potency result was “inactive”.
In the case of `NC(=O)COc1c(F)cc(SCCNS(=O)(=O)c2ccccc2)cc1F`, the Potency entry in test [1] and in test [2] was “inactive” throughout. Moreover, the result in [4] was inactive.
`CCCN(CCC)C1Cc2cc(OC)c(OC)cc2C1`: the Potency result in test [2] and in test [3] was “inactive” throughout.
As to `CCS(=O)(=O)Nc1cccc(C(=C2CCCCC2)c2cnc[nH]2)c1`, the Potency result in test [1] and in [2] was “inactive” each time. Besides, the Potency is 631 nM (active) in test [3], 316 nM (active) in test [5] and 7.94 µM (active) in [6]. Besides, the molecule was classed as inactive in [4].
Take `c1ccc2cc(CC3=NCCN3)ccc2c1`: the Potency entry in test [2] is “inactive”.
Consider `N#CCCN`, for which the Potency result in test [1] and in test [2] was “inactive” throughout.
Regarding `c1ccc2c(N3CCNCC3)cccc2c1`, the Potency entry in [1] and in test [2] was “inactive” in each case.
Regarding `CC(C)Nc1ccc(Nc2ccccc2)cc1`, the call in test [7], in test [9], in test [10], in test [13], in test [15] and in [16] was inactive. For the same molecule, in [4], the call was inactive. The Potency entry in test [8], in [11], in test [12], in [14] and in [17] was “inactive” each time. Besides, the caspase-3 activation in test [18] was 11.6% [at 91.7 µM, primary cells freshly taken from rat, solvent-only wells 0%, staurosporine 100%].
In the case of `O=[N+]([O-])c1cc(O)c(O)c([N+](=O)[O-])c1`, the Potency result in test [2] and in [6] was “inactive” throughout. For the same molecule, the Potency in test [3] was 10 µM (active) and 794 nM (active).
`CCCn1c(C)c(C(=O)c2ccc3ccccc3c2)c2ccccc21`: the Potency entry in test [1], in [2] and in [5] was “inactive” throughout.
On to `CC(C)(C)c1cc(C=C(C#N)C#N)cc(C(C)(C)C)c1O`, for which, in [2], the Potency result was “inactive”. In addition, the values for the Potency in [3] and in [5] were 31.6 nM (active) and 3160 nM (active), respectively. In addition, in test [4], the molecule was called inactive.
As to `O=C(O)c1cc[c]([Hg][Cl])cc1`, the Potency in test [2] is 25100 nM (active).
Turning to `C[N+](C)(C)CC#CCOC(=O)Nc1cccc(Cl)c1`, the Potency result in test [1] and in test [2] was “inactive” throughout.
For `Cc1sc2ccccc2c1CC1=NCCN1`, in test [2], the Potency result is “inactive”.
As to `O=c1ccc2[nH]cc(C3=CCNCC3)c2[nH]1`, the Potency entry in [1] was “inactive”. Moreover, in [6], the Potency is 2.51 µM (active).
Take `NC(=O)CI`: the Potency result in test [1] and in test [2] was “inactive” throughout. Besides, the call in test [4] was inactive.
On to `C[C@@H]1[C@@H]2Cc3ccc(O)cc3[C@@]1(C)CCN2CC1CC1`, for which the Potency result in test [2] is “inactive”.
The same measure, in the same setting: under `C[N+](C)(C)CCOC(=O)CBr` stands “inactive”; under `NCCc1ccc(S(=O)(=O)F)cc1`, “inactive”.
In the case of `COc1ccc2[nH]cc(CCN)c2c1`, the Potency entry in [2] and in [5] was “inactive” each time.
As for `C[C@H](N)CN1CCc2ccc(Br)cc21`, the Potency result in test [2] was “inactive”.
As to `O=c1c2ccccc2[se]n1-c1ccccc1`, the Potency entry in [1] is “inactive”. Further, the Potency in test [2] is 12600 nM (active); in [3], 1 µM (active) and 79.4 nM (active); in [5], 3.98 µM (active) and 25.1 µM (active); in test [6] it was 10 µM (active) and 1 µM (active). In addition, in test [4], the result was inactive.
Turning to `O=P(O)(O)C(Cl)(Cl)P(=O)(O)O`, in test [2], the Potency result is “inactive”.
With `C[C@@H]1O[C@H](C[N+](C)(C)C)CS1`, the Potency in test [1] was 1260 nM (active). Besides, the Potency result in test [2] is “inactive”.
